# Assay results: the supplement of paper PMC9262897, “Low-cost anti-mycobacterial drug discovery using engineered E. coli” (Nature Communications, 2022)
# Structures can show the parent of a compound that is named as a salt. ± gives the standard deviation of the averaged measurements.
# Tests used:
# Test in all cases: growth (OD600 after 10 h); higher = more growth (less inhibition)
# [1] = test system: E. coli TESEC Alr+ wild-type control; conditions: compound 0.1 mM; raw OD600 reference: median of DMSO wells 0.241, cell-free background 0.041
# Protocol: (§1)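 TESEC Mtb Alr E. coli, or the Alr+ wild-type control, in 384-well plates with Prestwick library compounds at 0.1 mM and 1% DMSO, across arabinose induction levels of 1E3 to 1E7 nM. Growth is read as OD600 after 10 h at 37 °C in triplicate biological replicates.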
# E. coli TESEC Mtb Alr [2] = conditions: compound 0.1 mM
# Protocol: as §1
# E. coli TESEC Mtb Asd = conditions: compound 0.1 mM
# Protocol: (§2)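 TESEC E. coli strains in which the native enzyme is deleted and replaced by arabinose-inducible Mtb Asd, DapB, CysH or TrpD, each grown in its selective medium. Strains were screened against the Prestwick library at 0.1 mM and 1% DMSO in 384-well format at low and high arabinose induction. Growth is read as OD600 after 10 h in triplicate.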
# E. coli TESEC Mtb DapB = conditions: compound 0.1 mM
# Protocol: as §2
# E. coli TESEC Mtb Alr [3] = conditions: compound 0.1 mM; remark: listed apart in the source
# Protocol: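 TESEC Mtb Alr E. coli (ΔaraC ΔtolC ΔentC Δalr ΔdadX, arabinose-inducible Mtb Alr) or the Alr+ wild-type control strain, grown in defined M9-fructose medium without D-alanine in 96-well plates with Prestwick library compounds at 0.1 mM and 1% DMSO. Low Alr induction is 0.1 µM arabinose and high induction is 10 mM arabinose.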
# [4] = arabinose 1000 nM, raw OD600 reference: median of DMSO wells 0.294, cell-free background 0.041
# [5] = arabinose 10000 nM, raw OD600 reference: median of DMSO wells 0.264, cell-free background 0.041
# [6] = arabinose 100000 nM, raw OD600 reference: median of DMSO wells 0.201, cell-free background 0.041
# [7] = arabinose 1000000 nM, raw OD600 reference: median of DMSO wells 0.193, cell-free background 0.041
# [8] = arabinose 10000000 nM, raw OD600 reference: median of DMSO wells 0.146, cell-free background 0.041
# [9] = arabinose induction (level): High, raw OD600 reference: median of DMSO wells 0.331, cell-free background 0.041
# [10] = arabinose induction (level): Low, raw OD600 reference: median of DMSO wells 0.417, cell-free background 0.041
# [11] = arabinose induction (level): High, raw OD600 reference: median of DMSO wells […], cell-free background 0.041
# [12] = arabinose induction (level): Low, raw OD600 reference: median of DMSO wells 0.227, cell-free background 0.041
# [13] = arabinose 100 nM, raw OD600 reference: median of DMSO wells 0.413, cell-free background 0.052
# [14] = arabinose 10000000 nM, raw OD600 reference: median of DMSO wells […], cell-free background 0.052
structure (smiles),measurement,setting,value
Clc1cnccn1 [2-Chloropyrazine],growth,[1],0.241 ± 0.011
same,growth,E. coli TESEC Mtb Alr [2]; [4],0.03733 ± 0.00025
same,growth,E. coli TESEC Mtb Alr [2]; [5],0.0408 ± 0.0011
same,growth,E. coli TESEC Mtb Alr [2]; [6],0.11 ± 0.0059
same,growth,E. coli TESEC Mtb Alr [2]; [7],0.112 ± 0.0027
same,growth,E. coli TESEC Mtb Alr [2]; [8],0.196 ± 0.0073
same,growth,E. coli TESEC Mtb Asd; [9],0.245 ± 0.034
same,growth,E. coli TESEC Mtb Asd; [10],0.307 ± 0.049
same,growth,E. coli TESEC Mtb DapB; [11],0.231 ± 0.013
same,growth,E. coli TESEC Mtb DapB; [12],0.254 ± 0.025
same,growth,E. coli TESEC Mtb Alr [3]; [13],0.4217 ± 0.0015
same,growth,E. coli TESEC Mtb Alr [3]; [14],0.325 ± 0.0083
CN(Cc1ccc(C(C)(C)C)cc1)Cc1cccc2ccccc12 [Butenafine Hydrochloride],growth,[1],0.182 ± 0.0021
same,growth,E. coli TESEC Mtb Alr [2]; [4],0.177 ± 0.0088
same,growth,E. coli TESEC Mtb Alr [2]; [5],0.2 ± 0.0095
same,growth,E. coli TESEC Mtb Alr [2]; [6],0.147 ± 0.0047
same,growth,E. coli TESEC Mtb Alr [2]; [7],0.0789 ± 0.0012
same,growth,E. coli TESEC Mtb Alr [2]; [8],0.116 ± 0.0035
same,growth,E. coli TESEC Mtb Asd; [9],0.204 ± 0.012
same,growth,E. coli TESEC Mtb Asd; [10],0.182 ± 0.019
same,growth,E. coli TESEC Mtb DapB; [11],0.15 ± 0.019
same,growth,E. coli TESEC Mtb DapB; [12],0.169 ± 0.02
same,growth,E. coli TESEC Mtb Alr [3]; [13],0.312 ± 0.013
same,growth,E. coli TESEC Mtb Alr [3]; [14],0.11 ± 0.0097
CCN(CC)C(=O)c1ccc(O)c(OC)c1 [Ethamivan],growth,[1],0.24 ± 0.0033
same,growth,E. coli TESEC Mtb Alr [2]; [4],0.295 ± 0.0045
same,growth,E. coli TESEC Mtb Alr [2]; [5],0.249 ± 0.0036
same,growth,E. coli TESEC Mtb Alr [2]; [6],0.232 ± 0.013
same,growth,E. coli TESEC Mtb Alr [2]; [7],0.181 ± 0.0058
same,growth,E. coli TESEC Mtb Alr [2]; [8],0.138 ± 0.0057
same,growth,E. coli TESEC Mtb Asd; [9],0.388 ± 0.079
same,growth,E. coli TESEC Mtb Asd; [10],0.397 ± 0.041
same,growth,E. coli TESEC Mtb DapB; [11],0.196 ± 0.0081
same,growth,E. coli TESEC Mtb DapB; [12],0.2251 ± 0.0019
same,growth,E. coli TESEC Mtb Alr [3]; [13],0.406 ± 0.013
same,growth,E. coli TESEC Mtb Alr [3]; [14],0.356 ± 0.02
C=CCc1ccccc1OCC(O)CNC(C)C (stereo not drawn) [Alprenolol hydrochloride],growth,[1],0.217 ± 0.0068
same,growth,E. coli TESEC Mtb Alr [2]; [4],0.267 ± 0.013
same,growth,E. coli TESEC Mtb Alr [2]; [5],0.259 ± 0.013
same,growth,E. coli TESEC Mtb Alr [2]; [6],0.199 ± 0.023
same,growth,E. coli TESEC Mtb Alr [2]; [7],0.156 ± 0.0022
same,growth,E. coli TESEC Mtb Alr [2]; [8],0.145 ± 0.0043
same,growth,E. coli TESEC Mtb Asd; [9],0.322 ± 0.074
same,growth,E. coli TESEC Mtb Asd; [10],0.419 ± 0.027
same,growth,E. coli TESEC Mtb DapB; [11],0.183 ± 0.011
same,growth,E. coli TESEC Mtb DapB; [12],0.284 ± 0.059
same,growth,E. coli TESEC Mtb Alr [3]; [13],0.405 ± 0.013
same,growth,E. coli TESEC Mtb Alr [3]; [14],0.363 ± 0.013
CC(=O)OCC(=O)[C@@]1(OC(C)=O)[C@@H](C)C[C@H]2[C@@H]3C[C@H](F)C4=CC(=O)C=C[C@]4(C)[C@@]3(F)[C@@H](O)C[C@@]21C [Diflorasone Diacetate],growth,[1],0.159 ± 0.0032
same,growth,E. coli TESEC Mtb Alr [2]; [4],0.178 ± 0.0085
same,growth,E. coli TESEC Mtb Alr [2]; [5],0.162 ± 0.0026
same,growth,E. coli TESEC Mtb Alr [2]; [6],0.194 ± 0.014
same,growth,E. coli TESEC Mtb Alr [2]; [7],0.112 ± 0.0026
same,growth,E. coli TESEC Mtb Alr [2]; [8],0.17 ± 0.0046
same,growth,E. coli TESEC Mtb Asd; [9],0.263 ± 0.03
same,growth,E. coli TESEC Mtb Asd; [10],0.228 ± 0.008
same,growth,E. coli TESEC Mtb DapB; [11],0.198 ± 0.03
same,growth,E. coli TESEC Mtb DapB; [12],0.221 ± 0.0089
same,growth,E. coli TESEC Mtb Alr [3]; [13],0.394 ± 0.014
same,growth,E. coli TESEC Mtb Alr [3]; [14],0.289 ± 0.0096
Nc1c2c(nc3ccccc13)CCCC2 [Tacrine hydrochloride],growth,[1],0.22 ± 0.0053
same,growth,E. coli TESEC Mtb Alr [2]; [4],0.263 ± 0.012
same,growth,E. coli TESEC Mtb Alr [2]; [5],0.248 ± 0.0067
same,growth,E. coli TESEC Mtb Alr [2]; [6],0.214 ± 0.042
same,growth,E. coli TESEC Mtb Alr [2]; [7],0.149 ± 0.014
same,growth,E. coli TESEC Mtb Alr [2]; [8],0.168 ± 0.007
same,growth,E. coli TESEC Mtb Asd; [9],0.242 ± 0.052
same,growth,E. coli TESEC Mtb Asd; [10],0.316 ± 0.076
same,growth,E. coli TESEC Mtb DapB; [11],0.222 ± 0.024
same,growth,E. coli TESEC Mtb DapB; [12],0.228 ± 0.014
same,growth,E. coli TESEC Mtb Alr [3]; [13],0.41 ± 0.01
same,growth,E. coli TESEC Mtb Alr [3]; [14],0.37 ± 0.017
COc1ccnc(C[S+]([O-])c2nc3cc(OC(F)F)ccc3[nH]2)c1OC (stereo not drawn) [Pantoprazole sodium],growth,[1],0.168 ± 0.0022
same,growth,E. coli TESEC Mtb Alr [2]; [4],0.218 ± 0.0049
same,growth,E. coli TESEC Mtb Alr [2]; [5],0.28 ± 0.0076
same,growth,E. coli TESEC Mtb Alr [2]; [6],0.18 ± 0.011
same,growth,E. coli TESEC Mtb Alr [2]; [7],0.119 ± 0.0037
same,growth,E. coli TESEC Mtb Alr [2]; [8],0.137 ± 0.0065
same,growth,E. coli TESEC Mtb Asd; [9],0.308 ± 0.1
same,growth,E. coli TESEC Mtb Asd; [10],0.296 ± 0.057
same,growth,E. coli TESEC Mtb DapB; [11],0.189 ± 0.0071
same,growth,E. coli TESEC Mtb DapB; [12],0.194 ± 0.018
same,growth,E. coli TESEC Mtb Alr [3]; [13],0.399 ± 0.011
same,growth,E. coli TESEC Mtb Alr [3]; [14],0.291 ± 0.022
CCN(CC)CCOC(=O)C1(c2ccc([N+](=O)[O-])cc2)CCCC1 [Nitrocaramiphen hydrochloride],growth,[1],0.235 ± 0.015
same,growth,E. coli TESEC Mtb Alr [2]; [4],0.281 ± 0.0086
same,growth,E. coli TESEC Mtb Alr [2]; [5],0.253 ± 0.0047
same,growth,E. coli TESEC Mtb Alr [2]; [6],0.148 ± 0.0071
same,growth,E. coli TESEC Mtb Alr [2]; [7],0.147 ± 0.0043
same,growth,E. coli TESEC Mtb Alr [2]; [8],0.137 ± 0.0018
same,growth,E. coli TESEC Mtb Asd; [9],0.205 ± 0.059
same,growth,E. coli TESEC Mtb Asd; [10],0.426 ± 0.0056
same,growth,E. coli TESEC Mtb DapB; [11],0.161 ± 0.01
same,growth,E. coli TESEC Mtb DapB; [12],0.18 ± 0.017
same,growth,E. coli TESEC Mtb Alr [3]; [13],0.412 ± 0.017
same,growth,E. coli TESEC Mtb Alr [3]; [14],0.324 ± 0.03
N/C(=N\C(=O)c1nc(Cl)c(N)nc1N)NCc1ccccc1 [Benzamil hydrochloride],growth,[1],0.14 ± 0.0042
same,growth,E. coli TESEC Mtb Alr [2]; [4],0.196 ± 0.0093
same,growth,E. coli TESEC Mtb Alr [2]; [5],0.256 ± 0.0065
same,growth,E. coli TESEC Mtb Alr [2]; [6],0.15 ± 0.0096
same,growth,E. coli TESEC Mtb Alr [2]; [7],0.111 ± 0.0026
same,growth,E. coli TESEC Mtb Alr [2]; [8],0.161 ± 0.0069
same,growth,E. coli TESEC Mtb Asd; [9],0.163 ± 0.006
same,growth,E. coli TESEC Mtb Asd; [10],0.199 ± 0.0084
same,growth,E. coli TESEC Mtb DapB; [11],0.213 ± 0.023
same,growth,E. coli TESEC Mtb DapB; [12],0.232 ± 0.013
same,growth,E. coli TESEC Mtb Alr [3]; [13],0.41 ± 0.0064
same,growth,E. coli TESEC Mtb Alr [3]; [14],0.299 ± 0.0065
